Results taken from PubChem BioAssay (EPA / NIEHS).
Calls of active or inactive are those of the source. The calls were made as follows: active = hit-call score of the fitted dose curve at least 0.9, where 1 is the maximum; inactive = score below 0.9.

Experiments:
[1] = read-out: CFLAR gene, CFLAR (gene 8837); assay: LTEA_HepaRG_CFLAR: Life Technologies and Expression Analysis (LTEA) Assay for CFLAR gene using HepaRG (AID 2283455); settings: mRNA level, 48 h; actives raise or lower the signal
In short: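 Differentiated HepaRG cells in serum-free induction medium were exposed 48 h in duplicate to eight half-log concentrations up to 100 uM in 0.5% DMSO; mRNA measured by TaqMan qRT-PCR, normalized to ACTB, GAPDH, POLR2A; bidirectional fitting versus DMSO.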

[2] = read-out: Forkhead box O1 (FOXO1), FOXO1 (gene 2308); assay: LTEA_HepaRG_FOXO1: Life Technologies and Expression Analysis (LTEA) Assay for Forkhead box O1 (FOXO1) using HepaRG (AID 2283456); settings: mRNA level, 48 h; actives raise or lower the signal
In short: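 Differentiated HepaRG cells, in serum-free induction medium with 0.5% DMSO, exposed 48 h in duplicate to 8-point half-log series from 100 uM. FOXO1 mRNA measured by TaqMan qRT-PCR, normalized to ACTB, GAPDH, POLR2A; bidirectional fit versus DMSO.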

[3] = read-out: growth arrest and DNA damage 45 (GADD45A), GADD45A (gene 1647); assay: LTEA_HepaRG_GADD45A: Life Technologies and Expression Analysis (LTEA) Assay for growth arrest and DNA damage 45 (GADD45A) using HepaRG (AID 2283458); settings: mRNA level, 48 h; actives raise or lower the signal
In short: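 Differentiated HepaRG cells were exposed in duplicate for 48 h in serum-free induction medium to 8-point half-log concentrations up to 100 uM in 0.5% DMSO. GADD45A mRNA was measured by TaqMan qRT-PCR, normalized to ACTB, GAPDH and POLR2A, with bidirectional fitting versus DMSO.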

[4] = read-out: Forkhead box O3 (FOXO3), FOXO3 (gene 2309); assay: LTEA_HepaRG_FOXO3: Life Technologies and Expression Analysis (LTEA) Assay for Forkhead box O3 (FOXO3) using HepaRG (AID 2283459); settings: mRNA level, 48 h; actives raise or lower the signal
In short: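 Differentiated human HepaRG cells, 48 h post-plating, exposed in duplicate for 48 h in serum-free induction medium; 8-point half-log series from 100 uM in 0.5% DMSO. FOXO3 mRNA by TaqMan qRT-PCR, normalized to ACTB/GAPDH/POLR2A; bidirectional fit versus DMSO.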

[5] = read-out: ABC Transporter (ABCB1), ABCB1 (gene 5243); assay: LTEA_HepaRG_ABCB1: Life Technologies and Expression Analysis (LTEA) Assay for ABC Transporter (ABCB1) using HepaRG (AID 2283460); settings: mRNA level, 48 h; actives raise or lower the signal
In short: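 HepaRG cells exposed in duplicate for 48 h in serum-free induction medium to eight half-log concentrations up to 100 uM in 0.5% DMSO. ABCB1 mRNA quantified by qRT-PCR, normalised to ACTB, GAPDH and POLR2A; fitted bidirectionally versus DMSO.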

[6] = read-out: growth arrest and DNA damage 45 (GADD45B), GADD45B (gene 4616); assay: LTEA_HepaRG_GADD45B: Life Technologies and Expression Analysis (LTEA) Assay for growth arrest and DNA damage 45 (GADD45B) using HepaRG (AID 2283461); settings: mRNA level, 48 h; actives raise or lower the signal
In short: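 Human HepaRG monolayers receive chemicals for 48 h at eight half-log concentrations, highest 100 uM, in 0.5% DMSO. Expression is measured by TaqMan qRT-PCR and normalized to ACTB, GAPDH and POLR2A.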

[7] = read-out: ABC Transporter (ABCC3), ABCC3 (gene 8714); assay: LTEA_HepaRG_ABCC3: Life Technologies and Expression Analysis (LTEA) Assay for ABC Transporter (ABCC3) using HepaRG (AID 2283462); settings: mRNA level, 48 h; actives raise or lower the signal
In short: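 Transcriptional change of ABCC3 in HepaRG after 48 h treatment, determined by qRT-PCR normalized to endogenous controls. Concentrations spanned eight half-log steps to 100 uM in 0.5% DMSO.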

[8] = read-out: ABC Transporter (ABCB11), ABCB11 (gene 8647); assay: LTEA_HepaRG_ABCB11: Life Technologies and Expression Analysis (LTEA) Assay for ABC Transporter (ABCB11) using HepaRG (AID 2283463); settings: mRNA level, 48 h; actives raise or lower the signal
In short: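 Differentiated human HepaRG cells in serum-free induction medium, dosed in duplicate for 48 h. Eight-point half-log series from 100 uM in 0.5% DMSO; ABCB11 mRNA by qRT-PCR, normalized to ACTB, GAPDH, POLR2A, fitted bidirectionally versus DMSO.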

[9] = read-out: ABC Transporter (ABCC2), ABCC2 (gene 1244); assay: LTEA_HepaRG_ABCC2: Life Technologies and Expression Analysis (LTEA) Assay for ABC Transporter (ABCC2) using HepaRG (AID 2283464); settings: mRNA level, 48 h; actives raise or lower the signal
In short: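 After plating and 48 h culture, HepaRG medium is replaced with serum-free induction medium and chemicals are added (8 concentrations, max 100 uM, 0.5% DMSO) for 48 h. Total RNA then undergoes qRT-PCR for ABCC2 with housekeeping normalization.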

[10] = read-out: Broad substrate specificity ATP-binding cassette transporter ABCG2 (Homo sapiens) (UniProt Q9UNQ0); assay: LTEA_HepaRG_ABCG2: Life Technologies and Expression Analysis (LTEA) Assay for ABC Transporter (ABCG2) using HepaRG (AID 2283465); settings: mRNA level, 48 h; actives raise or lower the signal
In short: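 Differentiated HepaRG cells were exposed for 48 h in serum-free induction medium to 8 half-log concentrations, top 100 uM, in 0.5% DMSO. ABCG2 mRNA was measured by qRT-PCR, normalized to ACTB, GAPDH and POLR2A, with bidirectional fitting versus DMSO.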

[11] = read-out: Peroxisomal acyl-coenzyme A oxidase 1 (ACOX1) gene, ACOX1 (gene 51); assay: LTEA_HepaRG_ACOX1: Life Technologies and Expression Analysis (LTEA) Assay for Peroxisomal acyl-coenzyme A oxidase 1 (ACOX1) gene using HepaRG (AID 2283467); settings: mRNA level, 48 h; actives raise or lower the signal
In short: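 HepaRG cells, plated 48 h then switched to serum-free induction medium, were exposed in duplicate for 48 h to 8-point half-log concentrations up to 100 uM in 0.5% DMSO. ACOX1 mRNA was measured by qRT-PCR, normalized to ACTB/GAPDH/POLR2A, and fitted bidirectionally versus DMSO.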

[12] = read-out: Alkaline Phosphatase, Placental (ALPP) gene, ALPP (gene 250); assay: LTEA_HepaRG_ALPP: Life Technologies and Expression Analysis (LTEA) Assay for Alkaline Phosphatase, Placental (ALPP) gene using HepaRG (AID 2283468); settings: mRNA level, 48 h; actives raise or lower the signal
In short: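 Using human liver HepaRG cells, chemicals are tested in duplicate over 48 h at half-log concentrations topping at 100 uM; phenobarbital 1 mM serves as induction control. ALPP mRNA change by qRT-PCR, bidirectional fit against vehicle.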

[13] = read-out: adenosine kinase (ADK) gene, ADK (gene 132); assay: LTEA_HepaRG_ADK: Life Technologies and Expression Analysis (LTEA) Assay for adenosine kinase (ADK) gene using HepaRG (AID 2283471); settings: mRNA level, 48 h; actives raise or lower the signal
In short: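 Read-out is ADK transcript level measured by qRT-PCR and normalised to three housekeeping genes. Cells are human HepaRG, dosed for 48 h at up to 100 uM in 0.5% DMSO. Gain or loss of signal is fitted against DMSO controls.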

[14] = read-out: Alpha-fetoprotein (AFP) gene, AFP (gene 174); assay: LTEA_HepaRG_AFP: Life Technologies and Expression Analysis (LTEA) Assay for Alpha-fetoprotein (AFP) gene using HepaRG (AID 2283472); settings: mRNA level, 48 h; actives raise or lower the signal
In short: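 Human HepaRG cells plated 48 h, then switched to serum-free induction medium and exposed in duplicate for 48 h to 8-point half-log series from 100 uM in 0.5% DMSO. AFP mRNA by qRT-PCR, normalized to ACTB, GAPDH, POLR2A; bidirectional fit versus DMSO.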

BCL2L11 (gene 10018) = assay: LTEA_HepaRG_BCL2L11: Life Technologies and Expression Analysis (LTEA) Assay for Bcl-2 (BCL2L11) gene using HepaRG (AID 2283473); settings: mRNA level, 48 h; actives raise or lower the signal
In short: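 Human hepatic HepaRG cultures are treated 48 h with test chemicals (maximum 100 uM, 0.5% DMSO vehicle). Expression of BCL2L11 is measured by qRT-PCR against ACTB, GAPDH and POLR2A, with activity in either direction scored relative to vehicle.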

[15] = read-out: Apolipoprotein A-V (APOA5) gene, APOA5 (gene 116519); assay: LTEA_HepaRG_APOA5: Life Technologies and Expression Analysis (LTEA) Assay for Apolipoprotein A-V (APOA5) gene using HepaRG (AID 2283474); settings: mRNA level, 48 h; actives raise or lower the signal
In short: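 Concentration-response of APOA5 expression in HepaRG: eight half-log doses to 100 uM, 48 h, qRT-PCR normalized to ACTB/GAPDH/POLR2A, bidirectional fitting with 0.5% DMSO as baseline.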

[16] = read-out: ATP-citrate lyase (ACLY), ACLY (gene 47); assay: LTEA_HepaRG_ACLY: Life Technologies and Expression Analysis (LTEA) Assay for ATP-citrate lyase (ACLY) using HepaRG (AID 2283466); settings: mRNA level, 48 h; actives raise or lower the signal
In short: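 Differentiated HepaRG cells exposed 48 h in serum-free induction medium to eight half-log concentrations up to 100 uM in 0.5% DMSO, duplicates. Transcript measured by Fluidigm TaqMan qRT-PCR, normalized to ACTB, GAPDH, POLR2A; bidirectional fit versus DMSO.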

[17] = read-out: Bcl-2 (BAX) gene, BAX (gene 581); assay: LTEA_HepaRG_BAX: Life Technologies and Expression Analysis (LTEA) Assay for Bcl-2 (BAX) gene using HepaRG (AID 2283470); settings: mRNA level, 48 h; actives raise or lower the signal
In short: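 Differentiated human HepaRG cells, plated 48 h then switched to serum-free induction medium, were exposed 48 h to 8 half-log concentrations up to 100 uM in 0.5% DMSO; BAX mRNA measured by qRT-PCR, normalized to ACTB, GAPDH, POLR2A.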

[18] = read-out: Bcl-2 (BAD) gene, BAD (gene 572); assay: LTEA_HepaRG_BAD: Life Technologies and Expression Analysis (LTEA) Assay for Bcl-2 (BAD) gene using HepaRG (AID 2283469); settings: mRNA level, 48 h; actives raise or lower the signal
In short: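 Differentiated HepaRG cells were exposed in duplicate in 0.5% DMSO for 48 h to eight-point half-log concentrations up to 100 uM. BAD mRNA was measured by Fluidigm TaqMan qRT-PCR, normalized to ACTB, GAPDH and POLR2A, and fitted bidirectionally against DMSO.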

[19] = CEETOX_H295R_TESTO: CeeTox H295R High-throughput Steroidogenesis Assay for Testosterone (TESTO) (AID 2283457); settings: actives raise or lower the signal;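 also: cells exposed to chemicals for 48 h before medium collection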
In short: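 Steroidogenesis in H295R cells following OECD 456 with minor changes; 48 h exposure. Medium testosterone by HPLC-MS/MS, DMSO as baseline, with MTT viability run in parallel.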

Broad substrate specificity ATP-binding cassette transporter ABCG2 (Homo sapiens), sequence (Q9UNQ0 whole entry, looked up): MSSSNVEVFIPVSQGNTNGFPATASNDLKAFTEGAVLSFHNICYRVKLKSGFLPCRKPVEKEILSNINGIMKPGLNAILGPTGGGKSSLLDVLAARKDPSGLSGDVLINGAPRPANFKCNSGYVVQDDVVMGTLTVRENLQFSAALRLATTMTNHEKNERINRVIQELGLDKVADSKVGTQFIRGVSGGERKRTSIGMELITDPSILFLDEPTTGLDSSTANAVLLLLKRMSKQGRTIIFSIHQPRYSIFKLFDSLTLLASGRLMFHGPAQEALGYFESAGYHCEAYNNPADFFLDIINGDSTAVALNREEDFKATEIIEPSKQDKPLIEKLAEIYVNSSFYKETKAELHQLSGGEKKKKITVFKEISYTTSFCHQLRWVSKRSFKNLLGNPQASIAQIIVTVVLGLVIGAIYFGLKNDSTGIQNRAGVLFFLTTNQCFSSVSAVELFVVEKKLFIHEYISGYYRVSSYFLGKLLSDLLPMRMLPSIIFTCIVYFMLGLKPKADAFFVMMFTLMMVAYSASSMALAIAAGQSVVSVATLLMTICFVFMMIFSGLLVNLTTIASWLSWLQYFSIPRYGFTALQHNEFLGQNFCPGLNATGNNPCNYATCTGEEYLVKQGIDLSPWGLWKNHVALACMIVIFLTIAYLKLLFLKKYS

O=C(O)C(F)(F)C(F)(F)C(F)(F)C(F)(F)C(F)(F)C(F)(F)C(F)(F)C(F)(F)F
outcome [1]: inactive
outcome [2]: inactive
AC50 [3]: 74.6 µM (active)
AC50 [4]: 50 µM (active)
AC50 [5]: 75.3 µM (active)
AC50 [6]: 16.8 µM (active)
outcome [7]: inactive
AC50 [8]: 90.4 µM (active)
AC50 [9]: 82.7 µM (active)
AC50 [10]: 50 µM (active)
AC50 [11]: 90.4 µM (active)
AC50 [12]: 50 µM (active)
outcome [13]: inactive
AC50 [14]: 78.4 µM (active)
AC50 (BCL2L11 (gene 10018)): 50 µM (active)
AC50 [15]: 82 µM (active)

Clc1ccc(C(c2ccccc2Cl)C(Cl)(Cl)Cl)cc1 (stereo not given)
outcome [1]: inactive
outcome [2]: inactive
outcome [3]: inactive
outcome [4]: inactive
outcome [6]: inactive
outcome [7]: inactive
AC50 [8]: 72.3 µM (active)
AC50 [9]: 13.2 µM (active)
outcome [16]: inactive
outcome [11]: inactive
outcome [12]: inactive
outcome [17]: inactive
AC50 [14]: 36.3 µM (active)
outcome (BCL2L11 (gene 10018)): inactive
AC50 [15]: 10.7 µM (active)

Cc1cc(O)ccc1Cl
outcome [1]: inactive
outcome [2]: inactive
outcome [3]: inactive
outcome [4]: inactive
outcome [5]: inactive
outcome [7]: inactive
outcome [10]: inactive
outcome [16]: inactive
outcome [11]: inactive
outcome [12]: inactive
outcome [18]: inactive
outcome [14]: inactive
outcome (BCL2L11 (gene 10018)): inactive
outcome [15]: inactive

CCOCCOC(C)=O
outcome [1]: inactive
outcome [2]: inactive
outcome [3]: inactive
outcome [4]: inactive
outcome [5]: inactive
outcome [7]: inactive
outcome [8]: inactive
outcome [9]: inactive
outcome [11]: inactive
outcome [12]: inactive
outcome [13]: inactive
outcome [14]: inactive
outcome (BCL2L11 (gene 10018)): inactive
outcome [15]: inactive

c1ccc(-c2ccccc2)cc1
outcome [1]: inactive
outcome [2]: inactive
outcome [3]: inactive
outcome [4]: inactive
outcome [5]: inactive
outcome [7]: inactive
outcome [8]: inactive
outcome [9]: inactive
outcome [11]: inactive
outcome [12]: inactive
outcome [17]: inactive
outcome [13]: inactive
outcome [14]: inactive
outcome (BCL2L11 (gene 10018)): inactive
outcome [15]: inactive

COS(=O)(=O)OC
outcome [1]: inactive
outcome [2]: inactive
outcome [3]: inactive
outcome [4]: inactive
outcome [5]: inactive
outcome [7]: inactive
outcome [9]: inactive
outcome [11]: inactive
outcome [12]: inactive
outcome [17]: inactive
outcome [14]: inactive
outcome (BCL2L11 (gene 10018)): inactive
outcome [15]: inactive

Cc1ccccc1CO[C@@H]1C[C@@]2(C(C)C)CC[C@]1(C)O2
outcome [1]: inactive
outcome [2]: inactive
AC50 [19]: 35 µM (active)
outcome [3]: inactive
outcome [4]: inactive
AC50 [5]: 50 µM (active)
outcome [7]: inactive
AC50 [9]: 75.1 µM (active)
outcome [11]: inactive
outcome [12]: inactive
outcome [14]: inactive
outcome (BCL2L11 (gene 10018)): inactive
outcome [15]: inactive
